Experimental findings from PubChem BioAssay (NCI) are described below.

SMILES strings stand for the structures. This is part of a sample that, as a whole, favours compounds with a hit. Of some 79,000 tested, about 15% had one in any assay. Unmarked numbers belong to inactive results. Activity calls are given as the source filed them. No stated cut-off is given here; in the data, active means growth inhibition above about 70%; inactive means the rest.

A short description of assay [1]: NCI Yeast Anticancer Drug Screen. Data for the rad50 strain (AID 155).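 Further: 0% = growth of vehicle-only cultures of the same strain.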 Particulars: S. cerevisiae rad50 strain growth inhibition, stronger effect = higher value. The gist of the method:
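A DNA repair-deficient yeast mutant serves as the test organism; compound-induced growth inhibition is calculated against vehicle-treated cells.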

A short description of assay [2]: NCI Yeast Anticancer Drug Screen. Data for the mec2-1 strain (AID 157). The settings on record: S. cerevisiae mec2-1 strain, stronger effect = higher value. The gist of the method: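 Strain: mec2-1 (DNA repair/cell cycle alteration). Compound exposure, then growth measured; inhibition expressed relative to vehicle.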
Assay [3] can be described thus: NCI Yeast Anticancer Drug Screen. Data for the sgs1 mgt1 strain (AID 161).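 Further: 0% = growth of cultures given vehicle only.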 Particulars: S. cerevisiae sgs1 mgt1 strain, stronger effect = higher value. A digest of the protocol:
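Test agents were incubated with a DNA-repair-mutant yeast strain. Growth was then read and compared against vehicle-treated controls.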

Assay [4] is described as follows: NCI Yeast Anticancer Drug Screen. Data for the cln2 rad14 strain (AID 165).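 Further: 0% = growth equal to vehicle treated cultures.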 The settings on record: S. cerevisiae cln2 rad14 strain, stronger effect = higher value. A digest of the protocol: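 Compounds are applied to the cln2 rad14 yeast strain, and growth is then compared with that of vehicle-treated cultures to give inhibition.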
A short description of assay [5]: NCI Yeast Anticancer Drug Screen. Data for the bub3 strain (AID 167). The settings on record: S. cerevisiae bub3 mutant strain, stronger effect = higher value. The gist of the method:
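Inhibition values come from growth of compound-treated mutant yeast normalised to vehicle-treated controls.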

Assay [6] is described as follows: NCI Yeast Anticancer Drug Screen. Data for the mlh1 rad18 strain (AID 175). The settings on record: S. cerevisiae mlh1 rad18 strain growth inhibition, stronger effect = higher value. A digest of the protocol:
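Read-out is yeast growth inhibition, calculated against vehicle-only controls. The compound was applied to a strain engineered with DNA damage repair alterations.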

Setting [7] is: at 5.0 µM (retest, dose inferred, filed as 0.5).
Where [8] appears, read: at 50.0 µM (retest, dose inferred, filed as 5.0).

For `O=C(Nc1nc2c(ncn2C2CC(OC(=O)c3ccccc3)C(COC(=O)c3ccccc3)O2)c(=O)[nH]1)c1ccccc1` (configuration not stated), the growth inhibition in assay [1] (setting [7]) is 3%; in assay [1] (setting [8]) it was 5%; in assay [1] (at 50.0 µM) it was 55.5%; in assay [2] (setting [7]) it was 8%; in assay [2] (setting [8]), 12%; in assay [2] (at 50.0 µM), 38.5%. Besides, the growth inhibition in assay [3] (setting [7]) was -16%; in assay [3] (setting [8]), 33%; in assay [3] (at 50.0 µM), 69.6%; in assay [4] (setting [7]), 6%; in assay [4] (setting [8]), 18%; in assay [4] (at 50.0 µM) it was 66.4%. Moreover, the growth inhibition in assay [5] (setting [7]) is 7%; in assay [5] (setting [8]), 10%; in assay [5] (at 50.0 µM), 57.6%; in assay [6] (setting [7]) it was 9%; in assay [6] (setting [8]) it was 12%; in assay [6] (at 50.0 µM), 60%.

Turning to `CCOC(=O)c1sc2c(c1O)c(=O)n(-c1ccccc1)c(=S)n2-c1ccccc1`, the growth inhibition in assay [1] (setting [7]) was 84% (active); in assay [1] (setting [8]) it was 98% (active); in assay [1] (at 50.0 µM) it was 95.7% (active); in assay [2] (setting [7]), 90% (active); in assay [2] (setting [8]), 98% (active); in assay [2] (at 50.0 µM), 95.8% (active). The growth inhibition in assay [3] (setting [7]) is 83% (active); in assay [3] (setting [8]) it was 98% (active); in assay [3] (at 50.0 µM) it was 95.5% (active); in assay [4] (setting [7]) it was 86% (active); in assay [4] (setting [8]), 98% (active); in assay [4] (at 50.0 µM) it was 85.3% (active). Moreover, the growth inhibition is 47% in assay [5] (setting [7]); 97% (active) in assay [5] (setting [8]); 95.2% (active) in assay [5] (at 50.0 µM); 92% (active) in assay [6] (setting [7]); 98% (active) in assay [6] (setting [8]); 95% (active) in assay [6] (at 50.0 µM).

As to `CC(=O)Nc1ccc(-c2nnc(SCC(=O)Nc3ccc([N+](=O)[O-])cc3)o2)cc1`, the growth inhibition in assay [1] (setting [7]) is -1%; in assay [1] (setting [8]), 45%; in assay [1] (at 50.0 µM), 33.4%; in assay [2] (setting [7]), -8%; in assay [2] (setting [8]), 65%; in assay [2] (at 50.0 µM) it was 39.3%. Also, the growth inhibition is 0% in assay [3] (setting [7]); 62% in assay [3] (setting [8]); 46% in assay [3] (at 50.0 µM); 4% in assay [4] (setting [7]); 56% in assay [4] (setting [8]); -37.9% in assay [4] (at 50.0 µM). Further, the growth inhibition in assay [5] (setting [7]) was 11%; in assay [5] (setting [8]), 92% (active); in assay [5] (at 50.0 µM), 82% (active); in assay [6] (setting [7]), 5%; in assay [6] (setting [8]), 74% (active); in assay [6] (at 50.0 µM), 28.4%.

For `CCOC(=O)Nc1nc2ccc(Cn3cccc3)cc2[nH]1`, the growth inhibition in assay [1] (setting [7]) was 25%; in assay [1] (setting [8]) it was 31%; in assay [1] (at 50.0 µM) it was 17.8%; in assay [2] (setting [7]), 19%; in assay [2] (setting [8]), 22%; in assay [2] (at 50.0 µM), -12.5%. For the same molecule, the growth inhibition in assay [3] (setting [7]) is 24%; in assay [3] (setting [8]), 24%; in assay [3] (at 50.0 µM) it was 10.9%; in assay [4] (setting [7]), 33%; in assay [4] (setting [8]), 24%; in assay [4] (at 50.0 µM) it was 6.05%. For the same molecule, the growth inhibition in assay [5] (setting [7]) was 22%; in assay [5] (setting [8]), 24%; in assay [5] (at 50.0 µM), -1.9%; in assay [6] (setting [7]), 25%; in assay [6] (setting [8]), 23%; in assay [6] (at 50.0 µM), -0.95%.

Consider `Oc1c(Cl)c(Cl)c(O)c2c1CCCC2`, for which the growth inhibition in assay [1] (setting [7]) was 46%; in assay [1] (setting [8]), 98% (active); in assay [1] (at 50.0 µM) it was 99.3% (active); in assay [2] (setting [7]), 67%; in assay [2] (setting [8]), 99% (active); in assay [2] (at 50.0 µM) it was 99.5% (active). In addition, the growth inhibition is 69% in assay [3] (setting [7]); 99% (active) in assay [3] (setting [8]); 99.2% (active) in assay [3] (at 50.0 µM); 14% in assay [4] (setting [7]); 99% (active) in assay [4] (setting [8]); 98.9% (active) in assay [4] (at 50.0 µM). Also, the growth inhibition is 65% in assay [5] (setting [7]); 98% (active) in assay [5] (setting [8]); 99.5% (active) in assay [5] (at 50.0 µM); 78% (active) in assay [6] (setting [7]); 99% (active) in assay [6] (setting [8]); 99.4% (active) in assay [6] (at 50.0 µM).

On to `O=C(N/N=C/c1ccccn1)c1ccccc1[O-].O=C(N/N=C/c1ccccn1)c1ccccc1[O-].[Co+2]`, for which the growth inhibition in assay [1] (setting [7]) was 5%; in assay [1] (setting [8]), 0%; in assay [1] (at 50.0 µM) it was 38.2%; in assay [2] (setting [7]) it was 21%; in assay [2] (setting [8]) it was 0%; in assay [2] (at 50.0 µM) it was 48.1%. Moreover, the growth inhibition was 13% in assay [3] (setting [7]); 5% in assay [3] (setting [8]); 42.5% in assay [3] (at 50.0 µM); 14% in assay [4] (setting [7]); 2% in assay [4] (setting [8]); 72.8% (active) in assay [4] (at 50.0 µM). Further, the growth inhibition in assay [5] (setting [7]) was 17%; in assay [5] (setting [8]) it was 2%; in assay [5] (at 50.0 µM), 99.2% (active); in assay [6] (setting [7]), 18%; in assay [6] (setting [8]), -2%; in assay [6] (at 50.0 µM), 66.8%.

For `COc1ccc(N)c([N+](=O)[O-])c1`, the growth inhibition in assay [1] (setting [7]) was -5%; in assay [1] (setting [8]), 13%; in assay [1] (at 50.0 µM), 41.8%; in assay [2] (setting [7]), 1%; in assay [2] (setting [8]), 23%; in assay [2] (at 50.0 µM) it was 58%. Also, the growth inhibition was -2% in assay [3] (setting [7]); 12% in assay [3] (setting [8]); 69.5% in assay [3] (at 50.0 µM); -1% in assay [4] (setting [7]); 10% in assay [4] (setting [8]); 39% in assay [4] (at 50.0 µM). Besides, the growth inhibition in assay [5] (setting [7]) was 2%; in assay [5] (setting [8]) it was 30%; in assay [5] (at 50.0 µM), 48.9%; in assay [6] (setting [7]), -4%; in assay [6] (setting [8]) it was 31%; in assay [6] (at 50.0 µM) it was 27.9%.

For `CN(C)C=Nc1ccc2nonc2c1`, the growth inhibition in assay [1] (setting [7]) was 15%; in assay [1] (setting [8]) it was 24%; in assay [1] (at 50.0 µM), 10.2%; in assay [2] (setting [7]) it was -15%; in assay [2] (setting [8]), -7%; in assay [2] (at 50.0 µM), -3.55%. The growth inhibition in assay [3] (setting [7]) was 12%; in assay [3] (setting [8]) it was 16%; in assay [3] (at 50.0 µM) it was 3.4%; in assay [4] (setting [7]), 19%; in assay [4] (setting [8]), 23%; in assay [4] (at 50.0 µM), 7.8%. For the same molecule, the growth inhibition in assay [5] (setting [7]) was 15%; in assay [5] (setting [8]), 13%; in assay [5] (at 50.0 µM) it was 4.1%; in assay [6] (setting [7]), 8%; in assay [6] (setting [8]), 10%; in assay [6] (at 50.0 µM), 0.9%.

As to `CS(=O)(=O)OCCN(CCOS(C)(=O)=O)c1ccc(C=Nc2ccc3ccccc3c2)cc1`, the growth inhibition is 12% in assay [1] (setting [7]); 80% (active) in assay [1] (setting [8]); 86.7% (active) in assay [1] (at 50.0 µM); 47% in assay [2] (setting [7]); 55% in assay [2] (setting [8]); 73.2% (active) in assay [2] (at 50.0 µM). Moreover, the growth inhibition was 6% in assay [3] (setting [7]); 45% in assay [3] (setting [8]); 71.1% (active) in assay [3] (at 50.0 µM); -2% in assay [4] (setting [7]); 64% in assay [4] (setting [8]); 37.7% in assay [4] (at 50.0 µM). Moreover, the growth inhibition in assay [5] (setting [7]) is -3%; in assay [5] (setting [8]), 6%; in assay [5] (at 50.0 µM), 10.3%; in assay [6] (setting [7]), 28%; in assay [6] (setting [8]), 90% (active); in assay [6] (at 50.0 µM), 95.3% (active).
